# According to PubChem BioAssay (Tox21):
# Several values for one entry are separate records, joined by “and”; a condition that tells them apart may be missing. Identical values can stand only once. Inconclusive results are not listed. A call without a number means that no potency is given here. Activity calls are given as the source filed them. The call rests on the fitted dose curve; in most records, active means well fitted activation curve with a large enough effect in the repeat runs; inconclusive means weak or mixed curves; inactive means flat fitted curve, though single readings scatter.
# Test: A CellTox Green Cytotoxicity Assay to monitor cytotoxicity in HepG2 cells - 24 hour (AID 1224878); further: nearly all actives have a fitted effect of over 45% in size
# Conditions: CellTox Green fluorescence; series mostly up to 76.8 µM
# From the text: National Center for Advancing Translational Sciences [NCATS]
# NIH Chemical Genomics Center [NCGC]
# U.S. Environmental Protection Agency [EPA]
# National Institutes of Environmental Health Sciences [NIEHS]
# National Toxicology Program [NTP]
# Cell-based models are critical for drug discovery. Determining the natural cytotoxic effects resulting from test compounds is an essential research activity. A CellTox Green Cytotoxicity Assay to monitor cytotoxicity in real time of continues cell culture during 40 hours of the compound treatment was used to screen Tox21 10K library compounds in HepG2 cells. CellTox Green Cytotoxicity Assay is a nonlytic, homogeneous, biofluorescent method to measure cytotoxicity in cell culture after experimental manipulation. The assay system uses a proprietary asymmetric cyanine dye that is excluded from viable cells but preferentially stains the dead cell's DNA. […] Viable cells produce no appreciable increases in fluorescence. Therefore, the fluorescence signal produced by the binding interaction with dead cell DNA is proportional to cytotoxicity.
# The mixture of HepG2 cell suspension and reagents were dispensed at 600cells/6 ul/well in 1536-well tissue culture treated black solid bottom plates using a Multidrop dispenser. After the assay plates were incubated at a 37 C/5% CO2 incubator for 5 hours, 23 nL of compounds dissolved in DMSO, positive and negative controls was transferred to the assay plate by a pintool work station. The plates were incubated at 37 C for 40 hours. The fluorescence intensity were measured at 0h, 8h, 16h, 24h, 32h and 40h time points using ViewLux plate reader during compound treatment.
# Potency means the concentration at half of the fitted maximal effect.
row,SMILES,Potency
1,CN(C)CCc1c[nH]c2cccc(O)c12,inactive
2,CCCCOCN(C(=O)CCl)c1c(CC)cccc1CC,inactive
3,CCCCN(CCCC)C(=S)[S-].CCCCN(CCCC)C(=S)[S-].[Zn+2],34.7 µM (active)
4,Cl/C=C\CCl,inactive
5,C[CH2][Hg][N]1C(=O)C2C(C1=O)C1(Cl)C(Cl)=C(Cl)C2(Cl)C1(Cl)Cl (stereo not given),7.37 µM (active)
6,CC(C)(C)c1ccc(CSc2cnn(C(C)(C)C)c(=O)c2Cl)cc1,inactive
7,CC(C)(O)c1cnn2c(-c3ccc(F)c(-c4c(F)cccc4C#N)c3)cnc2n1,inactive
8,Oc1c(Br)c(Br)c(Br)c(Br)c1Br,inactive
9,Cc1ccc(C(=O)Cl)cc1,inactive
10,Nc1ccc(Cc2ccc(N)c(Cl)c2)cc1Cl,inactive
11,C[C@@H](Oc1ccc(Cl)cc1Cl)C(=O)O,inactive
12,CCC(C)c1cc([N+](=O)[O-])cc([N+](=O)[O-])c1OC(=O)C=C(C)C (stereo not given),inactive
13,Oc1ccc(C(c2ccc(O)cc2)(C(F)(F)F)C(F)(F)F)cc1,54.7 µM (active) and 24.5 µM (active)
14,COS(=O)(=O)c1ccc(C)cc1,inactive
15,N#CCCO,inactive
16,CN(C)CCc1c[nH]c2ccc(O)cc12,inactive
17,CCc1cc(C)cc(CC)c1-c1c(OC(=O)C(C)(C)C)n2n(c1=O)CCOCC2,inactive
18,COc1ccc(OC)c(CC(C)N)c1 (stereo not given),inactive
19,[Hg+2].[I-].[I-],11 µM (active)
20,CCCCCCCCCCCCCCCCCCn1cc[n+](C)c1,24.4 µM (active)

row,SMILES,Potency
1,C[C@@H]1O[C@@H](O[C@@H]2C=C3CC[C@@H]4[C@H](CC[C@]5(C)[C@@H](c6ccc(=O)oc6)CC[C@]45O)[C@@]3(C)CC2)[C@H](O)[C@H](O)[C@H]1O,inactive
2,CC1(C)[C@H](C(=O)O[C@H](C#N)c2cccc(Oc3ccccc3)c2)[C@@H]1/C=C(\Cl)C(F)(F)F,inactive
3,O=C1C=CC(=O)c2ccccc21,12.3 µM (active)
4,COP(N)(=S)OC,inactive
5,COCC(=O)N(c1c(C)cccc1C)[C@H](C)C(=O)OC,inactive
6,Cc1cc(SCc2sc(-c3ccc(C(F)(F)F)c(F)c3)nc2C)ccc1OCC(=O)O,inactive
7,COc1cc(N)c(Cl)cc1C(=O)NC1CN2CCC1CC2 (stereo not given),inactive
8,Clc1ccc(COC(Cn2ccnc2)c2ccc(Cl)cc2Cl)cc1 (stereo not given),45.7 µM (active) and 54.7 µM (active)
9,Nc1ccccc1C(=O)OC/C=C/c1ccccc1,inactive
10,CC(C)OC(=O)C(O)(c1ccc(Cl)cc1)c1ccc(Cl)cc1,27.5 µM (active)
11,O=[N+]([O-])c1cc(Cl)ccc1Cl,inactive
12,CC(c1ccc(O)cc1)c1ccc(O)cc1,inactive
13,CCCSP(=O)(OCC)SCCC,inactive
14,CCOCCOC(C)=O,inactive
15,CC(C)[C@H](C(=O)O[C@H](C#N)c1cccc(Oc2ccccc2)c1)c1ccc(Cl)cc1,inactive
16,BrCBr,inactive
17,CC(C)OC(=S)S,inactive
18,CC1(C)CN=C(NN=C(/C=C/c2ccc(C(F)(F)F)cc2)/C=C/c2ccc(C(F)(F)F)cc2)NC1,19.5 µM (active)
19,c1ccc2c(c1)[nH]c1cnccc12,inactive
20,Oc1ccc(C(=C(Cl)Cl)c2ccc(O)cc2)cc1,inactive
